{
  "source": "PubChem BioAssay (EPA / NIEHS)",
  "note": "Inconclusive results are not listed. The source made the active and inactive calls. The calls were made as follows: active = hit-call score of the fitted dose curve at least 0.9, where 1 is the maximum; inconclusive = response in the unintended direction; inactive = score below 0.9.",
  "data": [
    {"biological_target": "Nuclear receptor subfamily 4 group A member 2 (Homo sapiens) (UniProt P43354)", "sequence (P43354 whole entry, looked up)": "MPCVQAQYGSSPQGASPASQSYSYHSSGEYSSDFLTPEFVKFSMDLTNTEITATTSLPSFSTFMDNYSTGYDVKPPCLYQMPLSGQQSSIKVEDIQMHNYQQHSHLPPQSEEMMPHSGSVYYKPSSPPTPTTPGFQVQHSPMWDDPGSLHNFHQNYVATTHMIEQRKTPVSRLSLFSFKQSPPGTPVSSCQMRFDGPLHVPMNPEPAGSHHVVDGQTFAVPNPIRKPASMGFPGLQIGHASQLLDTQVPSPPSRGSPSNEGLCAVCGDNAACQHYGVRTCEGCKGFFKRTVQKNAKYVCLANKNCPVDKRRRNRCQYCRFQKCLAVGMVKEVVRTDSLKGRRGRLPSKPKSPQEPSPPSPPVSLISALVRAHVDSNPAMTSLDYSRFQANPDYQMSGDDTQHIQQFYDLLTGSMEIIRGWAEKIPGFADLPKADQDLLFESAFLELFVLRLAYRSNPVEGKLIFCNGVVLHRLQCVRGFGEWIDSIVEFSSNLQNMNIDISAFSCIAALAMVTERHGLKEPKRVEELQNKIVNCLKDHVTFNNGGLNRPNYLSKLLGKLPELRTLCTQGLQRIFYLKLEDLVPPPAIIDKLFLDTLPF", "assay": "ATG_NURR1_TRANS: Attagene TRANS-FACTORIAL HepG2 Assay for human Nuclear Receptor Related Protein 1 (NURR1) (AID 2282985)", "settings": "HepG2 Attagene TRANS reporter, mRNA readout", "method": "ATG_TRANS is a cell-based, multiplexed-readout assay that uses HepG2, a human liver cell line, with measurements taken at 24 hours after chemical dosing in a 24-well plate.ATG_NURR1_TRANS is one of 30 assay component(s) measured or calculated from the ATG_TRANS assay. It is designed to make measurements of mRNA induction, a form of inducible reporter, as detected with fluorescence intensity signals by Reverse transcription polymerase chain reaction (RT-PCR) and Capillary electrophoresis technology.Data from the assay component ATG_NURR1_TRANS was analyzed into 1 assay endpoint. This assay endpoint, ATG_NURR1_TRANS, was analyzed in the positive analysis fitting direction relative to DMSO as the negative control and baseline of activity. Using a type of inducible reporter, measures of mRNA for gain-of-signal activity can be used to understand the reporter gene at the transcription factor-level as they relate to the gene NR4A2. Furthermore, this assay endpoint can be referred to as a primary readout, because this assay has produced multiple assay endpoints where this one serves a reporter gene function. To generalize the intended target to other relatable targets, this assay endpoint is annotated to the nuclear receptor intended target family, where the subfamily is orphan.\nHuman liver HepG2 cells are transiently transfected with multiple reporter transcription units (MRTUs) in 6-well plates using FuGene 6 reagent (Roche; 3 ml FuGene/1 mg DNA). The MRTU constructs are regulated by a cis-regulating element (promoter). […] A major difference between the CIS and TRANS system is that in CIS activities of endogenous TFs are measured, whereas the TRANS assay evaluates changes in activities of exogenous, chimeric NR-Gal4 proteins. […] At the end of 24 hour incubation, total RNA was isolated using TriZol reagent (Invitrogen). The isolated RNA is then reverse-transcribed using oligo(dT) primer and Mo-MLV reverse transcriptase (Invitrogen) with DNAse I (Ambion) treatment for 30 min. The one-tenth of the produced cDNA was amplified by PCR using Taq DNA polymerase (Invitrogen) and two reporter sequence-specific primers. The PCR products were fluorescently labeled by primer extension with 6-arboxyfluorescein (6-FAM) 5'-labeled reporter sequence-specific primer (2 min at 95 C, 20 s at 68 C and 10 min at 72 C) and these products were digested with 5U of HpaI (New England Biolabs) for 2h at 37 C. The fragments were purified using Qiaquick PCR columns (Qiagen), analyzed on an ABI 3130xL genetic analyzer (Applied Biosystems) with peak positions identified by using a set of X-rhodamine (ROX)-labeled MapMarker1000 molecular weight standards (BioVentures). The raw capillary electrophoresis data was processed using Attagraph software (Attagene).", "values": [
      {"smiles": "CCc1cccc(C)c1N(C(=O)CCl)[C@@H](C)COC", "outcome": "inactive"},
      {"smiles": "CC(=O)/C=C/c1ccccc1", "outcome": "inactive"},
      {"smiles": "Oc1ccc(C2(c3ccc(O)cc3)c3ccccc3-c3ccccc32)cc1", "outcome": "inactive"},
      {"smiles": "CC=Cc1ccc2c(c1)OCO2", "outcome": "inactive"},
      {"smiles": "Nc1c(Cl)c(Cl)c(Cl)c(Cl)c1Cl", "outcome": "inactive"},
      {"smiles": "O=S(=O)(O)O", "outcome": "inactive"},
      {"smiles": "CC1CCC(=O)O1", "note": "(stereo not given)", "outcome": "inactive"},
      {"smiles": "CN(C)C(=O)C(c1ccccc1)c1ccccc1", "outcome": "inactive"},
      {"smiles": "NNc1ccccc1", "outcome": "inactive"},
      {"smiles": "CCN(CC)C(=S)S", "outcome": "inactive"},
      {"smiles": "C=CC(=O)OCCCCOC(=O)C=C", "outcome": "inactive"},
      {"smiles": "CC1(C)CC(=O)CC(C)(C)N1[O]", "outcome": "inactive"},
      {"smiles": "O=C(O)CCCc1ccc(N(CCCl)CCCl)cc1", "outcome": "inactive"},
      {"smiles": "CCCCCc1cc(O)cc(O)c1", "outcome": "inactive"},
      {"smiles": "CC(C)(C)C(O)C(Oc1ccc(-c2ccccc2)cc1)n1cncn1", "note": "(stereo not given)", "AC50": "53.9 µM (active)"},
      {"smiles": "COc1cc(OC)nc(Oc2cccc(Oc3nc(OC)cc(OC)n3)c2C(=O)O)n1", "outcome": "inactive"},
      {"smiles": "Nc1ccccc1C(=O)Oc1ccc2ccccc2c1", "outcome": "inactive"},
      {"smiles": "O=S(=O)(O)OOS(=O)(=O)O", "outcome": "inactive"},
      {"smiles": "C=CCc1ccc(OC(=O)Cc2ccccc2)c(OC)c1", "outcome": "inactive"},
      {"smiles": "C[C@]12CC[C@H]3[C@@H](CC[C@@]45O[C@@H]4C(O)=C(C#N)C[C@]35C)[C@@H]1CC[C@@H]2O", "outcome": "inactive"},
      {"smiles": "CCCCCCCCCCCC#N", "outcome": "inactive"},
      {"smiles": "CC(C)(C)C(=O)CCl", "AC50": "135 µM (active)"},
      {"smiles": "CN1C[C@H](C(=O)N[C@]2(C)O[C@@]3(O)[C@@H]4CCCN4C(=O)[C@H](Cc4ccccc4)N3C2=O)C=C2c3cccc4[nH]cc(c34)C[C@H]21", "outcome": "inactive"},
      {"smiles": "O=P(O)(Oc1ccccc1)Oc1ccccc1", "outcome": "inactive"},
      {"smiles": "CCCCNP(N)(N)=S", "outcome": "inactive"},
      {"smiles": "Cc1ccc(N(SC(F)(Cl)Cl)S(=O)(=O)N(C)C)cc1", "outcome": "inactive"},
      {"smiles": "Cc1cc(C)c(C2=C(OC(=O)CC(C)(C)C)C3(CCCC3)OC2=O)c(C)c1", "outcome": "inactive"},
      {"smiles": "COc1cc(OC)c(OC)cc1C=O", "outcome": "inactive"},
      {"smiles": "CC(C)[C@@H](C(=O)O[C@@H](C#N)c1cccc(Oc2ccccc2)c1)c1ccc(Cl)cc1", "outcome": "inactive"},
      {"smiles": "CCC(=O)c1ccc(Cl)cc1", "outcome": "inactive"},
      {"smiles": "C=CC(=O)OCC(CC)CCCC", "note": "(stereo not given)", "outcome": "inactive"},
      {"smiles": "[N-]=[N+]=CC(=O)OC[C@H](N)C(=O)O", "outcome": "inactive"},
      {"smiles": "Nc1ccc([N+](=O)[O-])cc1N", "outcome": "inactive"},
      {"smiles": "C[N+](C)(C)CC(=O)[O-]", "outcome": "inactive"},
      {"smiles": "O=[N+]([O-])c1cc([N+](=O)[O-])c2ccccc2c1", "outcome": "inactive"},
      {"smiles": "CC(C)(O)C#N", "outcome": "inactive"},
      {"smiles": "CC(C)CCCCCCCOP(=O)(Oc1ccccc1)Oc1ccccc1", "AC50": "26.6 µM (active)"},
      {"smiles": "CCCCCCCCCCCCCCCC[N+](C)(C)C", "outcome": "inactive"},
      {"smiles": "BrCBr", "outcome": "inactive"},
      {"smiles": "CCCCOC(=O)CCC(=O)OCCCC", "outcome": "inactive"}
    ]}
  ]
}
